Here are results for 20 molecules from PubChem BioAssay.

Test [1] in a line: antimalarial activity against Dd2 strain (AID 2302;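 active means growth inhibition above 50% at the single 2 µM test dose, taken to imply half-maximal potency below 2 µM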;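 further: 0% = DMSO untreated growth and 100% = chloroquine plus artemisinin killed control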). Conditions: P. falciparum Dd2 in RBCs, LDH growth readout, 72 h; at 2 µM; stronger effect = higher value.
A short description of test [2]: HepG2 cytotoxicity, primary screen, cytotoxicity control for P. falciparum antimalarial project, cell-based, ATP luminescence (AID 2303;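 active means inhibition above 50%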;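 further: 0% = DMSO wells and 100% = digitonin-killed cells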). Conditions: HepG2 viability, 24-48 h, at 10 µM, stronger effect = higher value.
The target of test [3] is L-lactate dehydrogenase (Plasmodium falciparum (isolate CDC / Honduras)) (UniProt Q27743). As to the kind of experiment: PfLDH activity inhibition – cell lysate, 3D7 strain, counter-screen for P. falciparum growth inhibition project (AID 2304).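 Further: 0% = vehicle and 100% = reference inhibitor.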 Conditions: P. falciparum 3D7 crude extract, LDH APAD/NBT absorbance; at 2 µM; stronger effect = higher value.
The nature of test [4]: inhibition of 3D7 malaria parasite growth – strain 3D7 (AID 2306).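 Further: 0% = DMSO wells and 100% = chloroquine plus artemisinin control wells.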 Conditions: P. falciparum 3D7 erythrocytic growth, LDH absorbance, 72 h; at 2 µM; stronger effect = higher value.
Test [5] has as its target Calcium-dependent protein kinase 1 (Plasmodium falciparum (isolate 3D7)) (UniProt P62344). As to the kind of experiment: PfCDPK1 kinase inhibitors, biochemical, TCAMS library (AID 1159585; cut-off not given, nearly all actives have IC50 up to about 0.98 µM;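 further: inhibitors leave more ATP so luminescence rises with inhibition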). The conditions noted are these: recombinant PfCDPK1, Kinase-Glo ATP depletion luminescence. (In Kinase-Glo more light means more ATP remaining.)
Test [6] concerns the target Plasmodium falciparum protein kinase 6 (PK6, PF3D7_1337100) (UniProt Q8IDW1). Briefly: PfPK6 kinase inhibitors, biochemical, TCAMS library (AID 1159586). The conditions noted are these: recombinant PfPK6, Kinase-Glo ATP depletion luminescence.
The target of test [7] is Protein kinase 7 (PK7), Plasmodium falciparum 3D7 (PF3D7_0213400) (UniProt Q7YTF7). As to the kind of experiment: inhibition of Plasmodium PK7 catalytic activity – biochemical, TCAMS antimalarial set, Kinase-Glo luminescence (AID 1159587). Conditions: recombinant PfPK7, Kinase-Glo ATP depletion luminescence.
The target in test [8] is Calcium-dependent protein kinase 4 (Plasmodium falciparum (isolate 3D7)) (UniProt Q8IBS5). Briefly: PfCDPK4 kinase inhibitors, biochemical, TCAMS library (AID 1159588; cut-off not given, nearly all actives have IC50 up to about 0.91 µM). Conditions: recombinant PfCDPK4, Kinase-Glo ATP depletion luminescence.

A number with no mark means an inactive call. For some of these results: Entries with a potency or affinity are not part of this list. Active and inactive are the calls of the source. Unless noted, how the calls were made is not given here.

Chain of Calcium-dependent protein kinase 1 (Plasmodium falciparum (isolate 3D7)) (P62344 whole entry, looked up): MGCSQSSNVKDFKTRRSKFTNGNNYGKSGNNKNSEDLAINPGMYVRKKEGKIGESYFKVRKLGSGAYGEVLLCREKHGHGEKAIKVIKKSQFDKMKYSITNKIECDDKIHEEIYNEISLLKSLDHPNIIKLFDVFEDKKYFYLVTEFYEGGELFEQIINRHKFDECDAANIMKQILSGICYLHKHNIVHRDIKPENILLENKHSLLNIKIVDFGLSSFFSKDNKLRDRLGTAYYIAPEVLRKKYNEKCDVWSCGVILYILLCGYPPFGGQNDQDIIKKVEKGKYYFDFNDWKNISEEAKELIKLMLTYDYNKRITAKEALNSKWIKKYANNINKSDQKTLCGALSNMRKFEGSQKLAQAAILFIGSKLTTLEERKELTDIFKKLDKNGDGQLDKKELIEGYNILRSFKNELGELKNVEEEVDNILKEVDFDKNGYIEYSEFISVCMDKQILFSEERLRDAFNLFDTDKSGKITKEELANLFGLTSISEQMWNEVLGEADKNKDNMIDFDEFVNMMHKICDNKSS
Chain of Plasmodium falciparum protein kinase 6 (PK6, PF3D7_1337100) (Q8IDW1 1-305): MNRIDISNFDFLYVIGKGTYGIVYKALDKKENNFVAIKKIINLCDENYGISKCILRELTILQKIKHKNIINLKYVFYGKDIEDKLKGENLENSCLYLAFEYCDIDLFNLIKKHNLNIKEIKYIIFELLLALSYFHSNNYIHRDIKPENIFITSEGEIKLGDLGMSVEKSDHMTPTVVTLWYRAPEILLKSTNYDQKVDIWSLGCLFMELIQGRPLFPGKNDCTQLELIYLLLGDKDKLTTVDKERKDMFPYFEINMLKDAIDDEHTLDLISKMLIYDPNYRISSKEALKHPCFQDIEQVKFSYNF
Chain of Calcium-dependent protein kinase 4 (Plasmodium falciparum (isolate 3D7)) (Q8IBS5 whole entry, looked up): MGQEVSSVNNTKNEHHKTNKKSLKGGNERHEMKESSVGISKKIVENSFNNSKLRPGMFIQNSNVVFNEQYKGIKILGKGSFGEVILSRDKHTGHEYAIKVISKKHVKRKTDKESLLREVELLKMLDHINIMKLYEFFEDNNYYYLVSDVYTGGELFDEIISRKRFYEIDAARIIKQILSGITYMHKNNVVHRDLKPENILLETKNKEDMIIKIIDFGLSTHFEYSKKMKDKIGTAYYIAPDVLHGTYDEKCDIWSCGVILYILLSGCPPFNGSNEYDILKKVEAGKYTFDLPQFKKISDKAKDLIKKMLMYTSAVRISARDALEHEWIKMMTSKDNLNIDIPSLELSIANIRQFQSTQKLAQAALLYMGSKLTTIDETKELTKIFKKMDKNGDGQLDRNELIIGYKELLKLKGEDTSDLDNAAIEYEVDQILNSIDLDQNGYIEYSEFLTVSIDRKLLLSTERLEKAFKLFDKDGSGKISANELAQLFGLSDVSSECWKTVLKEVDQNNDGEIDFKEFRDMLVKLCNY
Chain of L-lactate dehydrogenase (Plasmodium falciparum (isolate CDC / Honduras)) (Q27743 whole entry, looked up): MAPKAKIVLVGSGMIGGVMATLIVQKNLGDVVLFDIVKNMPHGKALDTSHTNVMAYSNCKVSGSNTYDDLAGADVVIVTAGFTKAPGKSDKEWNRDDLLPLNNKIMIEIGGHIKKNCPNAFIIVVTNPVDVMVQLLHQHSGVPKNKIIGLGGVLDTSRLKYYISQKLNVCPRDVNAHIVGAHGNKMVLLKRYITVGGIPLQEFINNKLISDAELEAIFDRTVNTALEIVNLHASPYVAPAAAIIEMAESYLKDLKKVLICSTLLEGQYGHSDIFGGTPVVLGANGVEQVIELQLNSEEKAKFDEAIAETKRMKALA
Chain of Protein kinase 7 (PK7), Plasmodium falciparum 3D7 (PF3D7_0213400) (Q7YTF7 1-343): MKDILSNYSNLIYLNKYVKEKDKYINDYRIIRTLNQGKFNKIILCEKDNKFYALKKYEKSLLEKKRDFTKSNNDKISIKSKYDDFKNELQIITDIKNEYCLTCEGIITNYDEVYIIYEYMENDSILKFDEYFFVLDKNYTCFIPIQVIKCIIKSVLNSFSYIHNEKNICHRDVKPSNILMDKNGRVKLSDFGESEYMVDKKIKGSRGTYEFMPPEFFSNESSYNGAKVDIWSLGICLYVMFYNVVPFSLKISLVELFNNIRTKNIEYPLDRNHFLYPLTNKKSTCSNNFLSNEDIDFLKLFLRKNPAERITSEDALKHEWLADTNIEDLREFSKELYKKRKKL

For orientation: inhibition means the relative decrease from the control value, in per cent. Turning to `CC1(C)CN(CCC2CCC(NC(=O)/C=C/c3ccc(F)cc3F)CC2)Cc2ccc(C#N)cc21` (stereo not given), the results for the growth inhibition in test [1] and in test [4] were 77% (active) and 88% (active), respectively. In addition, the inhibition is 39% in test [2] and -6% in test [3]. In addition, the outcome in test [5], in test [6], in test [7] and in test [8] was inactive.
In the case of `O=C1CC(C(=O)Nc2cccc(-c3cccc(-c4nc5ccccc5[nH]4)c3)c2)c2ccccc2N1` (stereo not given), the growth inhibition in test [1] was 32%; in test [4] it was 84% (active). For the same molecule, the results for the inhibition in test [2] and in test [3] were 0% and 1%, respectively. Besides, the result in test [5], in test [6], in test [7] and in test [8] was inactive.
As to `COc1cc(NC(=O)c2sc(-c3ccc(Cl)cc3)cc2Cl)ccc1OCCN1CCCC1`, the growth inhibition in test [1] is 21%; in test [4] it was 93% (active). Moreover, the inhibition in test [2] was 72% (active); in test [3] it was 4%. For the same molecule, the outcome in test [5], in test [6], in test [7] and in test [8] was inactive.
Turning to `COc1cc2nc(N3CCC(CNC(=O)c4ccc(-c5ccc(C(F)(F)F)cc5)cc4)CC3)nc(N)c2cc1OC`, the growth inhibition in test [1] and in test [4] was 100% (active) in each case. In addition, the inhibition in test [2] is 94% (active); in test [3], 3%. Moreover, the result in test [5], in test [6], in test [7] and in test [8] was inactive.
For the molecule `CCCCc1ccc(-c2nc(NC(=O)Nc3nc(-c4ccccc4)[nH]c3C(=O)OCC)c(C(=O)OCC)[nH]2)cc1`, the figures for the growth inhibition in test [1] and in test [4] were 26% and 95% (active), respectively. The inhibition is 0% in test [2] and -4% in test [3]. For the same molecule, the outcome in test [5], in test [6], in test [7] and in test [8] was inactive.
As for `Cn1nc(-c2ccc(CNC3CCc4ccccc43)cc2)c2cnc(NCCN3CCCC3)nc21` (stereo not given), the growth inhibition in test [1] is 17%; in test [4] it was 99% (active). Further, the values for the inhibition in test [2] and in test [3] were 21% and -2%, respectively. For the same molecule, the result in test [5], in test [6], in test [7] and in test [8] was inactive.
Take `Cc1nc2nc(N)nc(N)c2c(C)c1Cc1ccccc1`: the values for the growth inhibition in test [1] and in test [4] were 0% and 95% (active), respectively. Besides, the inhibition was 62% (active) in test [2] and 3% in test [3]. The result in test [5], in test [6], in test [7] and in test [8] was inactive.
In the case of `O=C(Cn1c(CCc2cccc(F)c2F)cc(=O)c2ccccc21)N(Cc1ccc(-c2ccc(C(F)(F)F)cc2)cc1)C1CCN(CCN2CCOCC2)CC1`, the growth inhibition in test [1] was 41%; in test [4] it was 101% (active). Besides, the inhibition is 53% (active) in test [2] and 4% in test [3]. For the same molecule, the result in test [5], in test [6], in test [7] and in test [8] was inactive.
In the case of `CC(=O)c1cccc(NC(=O)C2c3ccccc3C(=O)N(CC(C)C)C2c2cccs2)c1` (stereo not given), the growth inhibition in test [1] and in test [4] was 100% (active) in each case. For the same molecule, the results for the inhibition in test [2] and in test [3] were 11% and -2%, respectively. Further, the result in test [5], in test [6], in test [7] and in test [8] was inactive.
With `COc1cc2c(cc1S(=O)(=O)c1ccc(NC(=O)c3cccc(C(F)(F)F)c3)cc1)CCN(C)CC2`, the growth inhibition was 25% in test [1] and 92% (active) in test [4]. For the same molecule, the inhibition in test [2] is 18%; in test [3] it was 3%. The outcome in test [5], in test [6], in test [7] and in test [8] was inactive.
As to `CSc1ccc2nccc(Nc3ccc(Oc4ccccc4)cc3)c2c1`, the growth inhibition is 68% (active) in test [1] and 94% (active) in test [4]. For the same molecule, the inhibition in test [2] is 30%; in test [3] it was -7%. Moreover, the result in test [5], in test [6], in test [7] and in test [8] was inactive.
Take `Cc1cc(N[C@@H](CC(C)C)C(=O)Nc2ccccc2)nc(NCCc2ccccc2)n1`: the values for the growth inhibition in test [1] and in test [4] were 87% (active) and 100% (active), respectively. For the same molecule, the inhibition was -4% in test [2] and -1% in test [3]. The outcome in test [5], in test [6], in test [7] and in test [8] was inactive.
For `Cc1ccc(NS(=O)(=O)c2ccc(-c3ccccc3)cc2)c(Cn2cnc(N3CCCNCC3)cc2=O)c1`, the growth inhibition in test [1] is 33%; in test [4], 87% (active). Also, the inhibition was 10% in test [2] and 4% in test [3]. In addition, the outcome in test [5], in test [6], in test [7] and in test [8] was inactive.
Regarding `Cc1cnc(C(=O)Nc2cccc(-c3cccc(-c4nc5c(C)cccc5[nH]4)c3)c2)cn1`, the growth inhibition in test [1] was 45%; in test [4], 99% (active). For the same molecule, the inhibition in test [2] was 15%; in test [3], -1%. Also, the result in test [5], in test [6], in test [7] and in test [8] was inactive.
`Cc1ccc(Cn2cnc(N3CC(C)NC(C)C3)cc2=O)cc1NC(=O)Nc1ccc(-c2ccccc2)cc1` (stereo not given): the figures for the growth inhibition in test [1] and in test [4] were 15% and 96% (active), respectively. For the same molecule, the inhibition is 18% in test [2] and 4% in test [3]. Besides, the outcome in test [5], in test [6], in test [7] and in test [8] was inactive.
Consider `Cn1cncc1C(=O)Nc1cccc(-c2cccc(-c3nc4ccc(F)cc4[nH]3)c2)c1`, for which the growth inhibition in test [1] is 45%; in test [4], 102% (active). In addition, the inhibition in test [2] is 16%; in test [3], 3%. For the same molecule, the result in test [5], in test [6], in test [7] and in test [8] was inactive.
Take `COCCN1CCC(N(CC2(O)CCN(c3ccc(C(F)(F)F)cc3)CC2)C(=O)Cn2c(SCc3cccc(F)c3F)cc(=O)c3ccccc32)CC1`: the growth inhibition in test [1] was 75% (active); in test [4], 94% (active). In addition, the inhibition in test [2] was 29%; in test [3], 5%. The result in test [5], in test [6], in test [7] and in test [8] was inactive.
For `CC(=O)Nc1ncc(C(=O)Nc2cccc(-c3ccc(-c4nc5ccccc5[nH]4)cc3)c2)s1`, the growth inhibition in test [1] is 66% (active); in test [4], 101% (active). In addition, the inhibition in test [2] is 12%; in test [3], -9%. Further, the outcome in test [5], in test [6], in test [7] and in test [8] was inactive.
Take `O=S(=O)(NCCN1CCCC1)c1cccc(-c2ccc(CNC3Cc4ccccc4C3)cc2)c1`: the figures for the growth inhibition in test [1] and in test [4] were 74% (active) and 99% (active), respectively. Besides, the inhibition in test [2] was 79% (active); in test [3], -4%. The outcome in test [5], in test [6], in test [7] and in test [8] was inactive.
As for `Cc1cccc2[nH]c(-c3ccc(-c4cccc(CN5CCC(CCN6CCCCC6)CC5)c4)s3)nc12`, the growth inhibition in test [1] was 100% (active); in test [4], 101% (active). In addition, the inhibition in test [2] is 99% (active); in test [3], -3%. Also, the result in test [5], in test [6], in test [7] and in test [8] was inactive.
